# TDP1 cell CPT = DT40-hTDP1 cell growth loss with CPT; actives 12% (n = 420,000); chicken DT40 Tdp1-/-;hTDP1 cells + 20 nM CPT, ATP luminescence, 48 h; Potency, µM (top dose mostly 46.2 µM), without a hit: at the highest dose activity change, negative = growth inhibition, actives largely listed as inhibitors; further: potency means the concentration at half of the fitted maximal effect; on the % scale 0 is the no-effect control and ±100 the full control effect; nearly all actives have a fitted effect of over 55% in size
#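 Cell growth measured by CellTiter-Glo luminescence after a minimum 48 h, 37 C compound exposure with 20 nM CPT in Tdp1-knockout DT40 cells stably expressing hTDP1, seeded 400/well; qHTS titration format.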
# Chronic BCR inh = blocks chronic active B-cell receptor signaling | Potency, µM (series often up to 46.1 µM), without a hit: top-dose activity change, negative = inhibition, usual class: inhibitors | ABC-DLBCL IkBa-CBG/CBR reporter, luminescence ratio, 4 h | actives 0.05% (n = 340,000); active means well fitted inhibition curve with a large enough effect in the signal ratio, with a control signal flat, not every such curve was filed as active; inconclusive means small, poorly fitted or top-dose-only effect, or effect the other way, or a change in a side signal; the % refers to the signal ratio;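 further: potency means the concentration at half of the fitted maximal effect; plate controls were basal doxycycline-induced cells for no effect and cells given 10 µM MG132 for full effect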
#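 Cell line TMD8 (human ABC DLBCL), stably expressing tet-inducible CBG68-IkBa fusion and CBR; IMDM/0.5% FBS; cpd up to 46 uM; dox induction, 4 h, 37C/5% CO2; dual luminescence; green/red ratio; MG132 control.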
# SW480 rerep = induces DNA re-replication in SW480 colon adenocarcinoma cells; SW480 DNA re-replication, Hoechst DNA content imaging, 48 h; Potency, µM (titrated, usually from 46.1 µM), for inactives: top-dose re-replication activation, hits mostly activators; actives 1.8% (n = 340,000); AID 624297; further: potency means the concentration at half of the fitted maximal effect; % of control where 0% means no effect; nearly all actives have a fitted effect of over 55% in size
#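 Hoechst fluorescence of nuclei (405 nm excitation, 500-530 nm emission) measured by plate-scanning imager after 48 hr compound exposure at 37 C; re-replication scored as increased number of nuclei with elevated intensity.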
# MCF10A rerep = inducers of DNA re-replication in MCF 10A breast cells | MCF 10A DNA re-replication, Hoechst nuclear intensity, 48 h | Potency, µM (series often up to 46.1 µM), inactives show at the top dose activity, positive = re-replication, actives largely listed as activators | actives 2.9% (n = 350,000) | AID 624296; further: potency means the concentration at half of the fitted maximal effect; % of control where 0% means no effect; nearly all actives have a fitted effect of over 50% in size
# TDP1 cell noCPT = qHTS for Inhibitors of human tyrosyl-DNA phosphodiesterase 1 (TDP1): qHTS in cells in absence of CPT. Potency, µM (top dose mostly 46.2 µM), without a hit: at the top dose activity change, negative = growth inhibition, usual class: inhibitors. DT40 Tdp1-/- hTDP1 cells, no CPT, ATP luminescence, 48 h. actives 15% (n = 420,000). AID 686978, 2013; further: potency means the concentration at half of the fitted maximal effect; on the % scale 0 is the no-effect control and ±100 the full control effect; nearly all actives have a fitted effect of over 55% in size
#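 Camptothecin absent (DMSO only). Human TDP1-complemented DT40 knockout cells, 400 cells/well, 37 °C for minimum 48 hr; ATP measured via CellTiter-Glo, 30 min dark incubation, luminescence.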
# IL-1B inflam inh = inhibitors of inflammasome signaling (IL-1 beta secretion); THP-1 LPS/ATP IL-1B secretion, AlphaLISA, 16 h; active compounds read low; activity change, % at 57.5 µM; actives 4.7% (n = 360,000); in the data active means activity change below about -50%; inconclusive means mostly about -30% to -49%; further: on the % scale 0 is the no-effect control and ±100 the full control effect
#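 Secreted IL-1B measured by AlphaLISA bead assay after 16 h compound exposure of THP-1 cells; compounds (final up to 57.5 uM) added 1 h before LPS (250 ng/mL) and ATP (1.25 mM) stimulation; lower signal means less secretion.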
# Starred values were filed as active, the others as inactive; ? = inconclusive; · = not tested or not shown; [ ] = remark or other dose. Hits are enriched below; roughly 19% of the tested compounds scored in any of these assays. Unless noted, the call rests on the fitted dose curve; in most records, active means well fitted curve in the direction sought with a large enough effect; inconclusive means small, poorly fitted or top-dose-only effect, or another doubt; inactive means no such curve, though single readings can be large; an effect the other way counts as inactive or inconclusive.
SMILES,TDP1 cell CPT,Chronic BCR inh,SW480 rerep,MCF10A rerep,TDP1 cell noCPT,IL-1B inflam inh
CCn1cc(C(=O)NCCCOC(C)C)c(=O)c2cc(S(=O)(=O)N3CCOCC3)ccc21,-26.1%,2.1%,-4.0%,1.2%,?,-12.5
COc1ccc2cc(C(=O)N/N=C/c3sc4ccccc4c3O)ccc2c1,10.3µM*,?,?,?,7.31µM*,1.3
COc1ccc(S(=O)(=O)N2CCN(C(=O)CSC(=S)N3CCCC3)CC2)cc1,-11.0%,2.0%,-0.6%,-4.2%,?,-9.2
COc1ccc(OC)c(Nc2ncnc3ccc(Br)cc23)c1,?,-3.2%,5.4%,?,?,24.6
CCOC(=O)c1c(C)[nH]c(CCC(=O)Nc2c(C)cccc2CC)c1C,?,·,·,·,16.4µM*,·
Cc1ccc(-c2nnc(OCc3nc4ccccc4n3C)c3ccccc23)cc1,?,·,-2.9%,-1.3%,-20.2%,12.7
O=C(NCCN1C(=O)S/C(=C\c2cccnc2)C1=O)c1cc(S(=O)(=O)N2CCOCC2)ccc1F,?,?,2.06µM*,16.5%,18.4µM*,0.0
COC(=O)c1cc(S(=O)(=O)Nc2cccc(-c3cnco3)c2)oc1C,-8.2%,2.2%,-20.3%,-2.4%,12.9%,0.0
CCn1ncc(/C=N\NC(=O)c2csc3ccccc23)c1C,2.59µM*,?,11.6µM*,10.3µM*,4.61µM*,19.0
C[C@]12C=CC(=O)C=C1CC[C@@H]1[C@@H]2[C@@H](O)C[C@@]2(C)[C@H]1CC[C@]2(O)C(=O)CO,?,?,-7.3%,-0.8%,?,-54.8*
O=C(c1ccc(S(=O)(=O)N2CCCCCC2)cc1)N1CCN(Cc2ccccc2)CC1,-29.8%,?,-21.1%,27.9%,-26.8%,?
CCN(CC)CCCNC(=O)c1ccc2c3n(nc2c1)-c1ccc(Cl)cc1CO3,?,1.5%,21.8%,-3.9%,16.4µM*,-60.5*
CC(=O)c1ccc(N2CCN(C(=O)C3CCN(C(=O)Nc4ccccc4)CC3)CC2)cc1,?,-0.3%,-26.9%,14.4%,?,23.8
Cc1cccc2cc3c(NC(=O)C(C)C)nn(C)c3nc12,-5.4%,2.5%,?,?,-29.0%,27.9
O=C1N=C(N2CCCC2)CN1c1ccccc1,?,1.9%,4.9%,-40.5%,-7.4%,1.2
COc1ccc(-c2coc3c(C(=O)NCc4ccco4)cccc23)c(C)c1,18.4µM*,·,·,·,?,-26.1
Cc1ccc(-n2nc3c(=O)n(CCCC(=O)NCc4ccccc4C)nc(C)c3c2C)cc1,20.6µM*,1.6%,1.6%,1.3%,20.6µM*,-25.3
O=C1[C@H]2[C@@H](c3ccc(C(F)(F)F)cc3)N[C@]3(CCCN(Cc4ccccc4)C3=O)[C@H]2C(=O)N1Cc1ccccc1,23.1µM*,·,·,·,23.1µM*,-11.7
COc1cccc(CN(C)C(=O)Cc2c[nH]c3ccccc23)c1OC,?,1.3%,-9.5%,?,16.4µM*,25.3
O=C(Cn1ncc2c3ccccc3n(Cc3ccc(F)cc3)c2c1=O)N1CCN(c2ncccn2)CC1,18.4µM*,15.3%,?,22.8%,16.4µM*,-2.6
CC(C)n1ncc2c(C(=O)O)cc(C3CC3)nc21,?,-1.4%,-20.5%,8.0%,3.9%,0.7
Oc1ccc(-c2nc(-c3ccc(F)cc3)c(-c3ccncc3)[nH]2)cc1,?,?,3.55µM*,9.6%,6.51µM*,66.9
Cc1ccc(NC(=O)Cn2c(=O)c(CNc3ccccc3)cc3cc4c(cc32)OCCO4)cc1,?,-22.0%,·,·,?,·
Cc1sc2ncnc(N3CCC(C(=O)NNC(=O)COc4ccc(Cl)cc4)CC3)c2c1C,?,·,-5.2%,?,?,-12.7
COc1ccc(N(CC(=O)NCc2ccco2)C(=O)CCC(=O)Nc2nccs2)c(OC)c1,-7.3%,2.0%,-12.3%,-18.2%,-25.6%,-25.2
SMILES,TDP1 cell CPT,Chronic BCR inh,SW480 rerep,MCF10A rerep,TDP1 cell noCPT,IL-1B inflam inh
CCS(=O)(=O)N1CCc2cc(C(=O)N3CCN(c4ccccc4)CC3)ccc21,16.4µM*,·,·,·,14.6µM*,·
Cc1cnc(-n2ncc(C(=O)NCc3cccnc3)c2C)nc1-c1ccc(F)cc1,-10.9%[9.04 µM],·,·,·,-26.3%,·
Cc1ccc(S(=O)(=O)c2c(Nc3cc(C)ccc3C)sc(C(=O)c3ccc4c(c3)OCO4)c2N)cc1,6.51µM*,·,·,·,7.31µM*,·
COc1ccccc1CNC(=O)Cn1cc([N+](=O)[O-])ccc1=O,-6.3%,0.9%,-13.4%,-4.3%,-3.0%,-9.2
O=C(COC(=O)c1cc(S(=O)(=O)N2CCOCC2)ccc1F)NCc1ccc2c(c1)OCO2,-1.6%,4.0%,-1.7%,3.0%,-0.3%,-12.1
Cc1ccc(S(=O)(=O)SCCCSS(=O)(=O)c2ccc(C)cc2)cc1,18.4µM*,·,13.0%,17.7%,20.6µM*,34.6
CC(=O)Nc1ccc(/C=C2\C=C(C(O)c3ccc(NC(C)=O)cc3)c3ccccc32)cc1 (stereo not drawn),20µM*,·,·,·,10µM*,·
COc1ccccc1NC(=O)c1c(N=Cc2c(O)ccc3ccccc23)cnn1C,8.2µM*,?,?,?,6.51µM*,61.5
COc1ccc(NC(=O)c2cccnc2N2CCCCC2)cc1,-24.9%,-1.7%,-2.5%,5.2%,?,4.2
CCOC(=O)[C@H]1[C@H]2COc3ccc(Br)cc3[C@@H]2N2C(=O)c3ccc(Cl)cc3NC(=O)[C@@]12C,18.4µM*,?,-13.1%,16.6%,18.4µM*,?
COc1cccc(C2=NC(C)(C)NC(c3ccccc3O)C2)c1 (stereo not drawn),14.6µM*,?,11.1%,?,18.4µM*,?
CC1(C)S[C@@H]2[C@H](NC(=O)C(c3ccccc3)S(=O)(=O)O)C(=O)N2[C@H]1C(=O)O (stereo partly drawn),-5.0%,·,·,·,1.1%,·
Cc1sc2ncnc(N3CCC(C(=O)NNC(=O)COc4ccccc4Cl)CC3)c2c1C,?,?,4.0%,4.11µM*,?,-24.2
CCOC(=O)COc1cccc2c(=O)n(CC(=O)NCCc3ccccc3)ccc12,-15.9%,-0.9%,-17.1%,3.5%,-3.2%,-0.7
c1nc(NC2CCNCC2)c2cc(-c3ccoc3)ccc2n1,?,·,·,·,-9.5%,·
O=C(/C=C/c1ccco1)c1ccc(NC(=O)C23CC4CC(CC(C4)C2)C3)cc1,20.6µM*,-22.3%,3.3%,?,14.6µM*,-19.9

# Bioassay records: PubChem, National Center for Advancing Translational Sciences (NCATS)
